# PubChem BioAssay
# Results filed as inconclusive are left out. Calls of active or inactive are those of the source.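 Rule for the calls, unless noted: active = normalized viability below 100% at a tested concentration; inactive = the rest.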
# Assays:
# [1] = growth inhibition of DIPG glioma cells, dose response, cell-based, SU-DIPG-XVII, MIPE5.0, CellTiter-Glo, qHTS (AID 1347060; cut-off not given, nearly all actives have AC50 up to about 26 µM;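 note: cells exposed to compound for 48 hours before viability readout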); conditions: SU-DIPG-XVII viability, CellTiter-Glo ATP luminescence
# [2] = growth inhibition of DIPG glioma cells, dose response, cell-based, SU-DIPG-XIII, MIPE4.0, CellTiter-Glo, qHTS (AID 1347061; cut-off not given, nearly all actives have AC50 up to about 37 µM;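 note: cells exposed to compound for 48 hours before readout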); conditions: SU-DIPG-XIII viability, CellTiter-Glo ATP luminescence
# [3] = growth inhibition of DIPG glioma cells, dose response, cell-based, JHH-DIPG-1, MIPE4.0, CellTiter-Glo, qHTS (AID 1347062; cut-off not given, nearly all actives have AC50 up to about 27 µM;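 note: cells exposed to compound for two days before readout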); conditions: JHH-DIPG-1 viability, CellTiter-Glo ATP luminescence
# [4] = growth inhibition of DIPG glioma cells, dose response, cell-based, SU-DIPG-IV, MIPE4.0, CellTiter-Glo, qHTS (AID 1347063; cut-off not given, nearly all actives have AC50 up to about 30 µM;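 note: compound exposure lasted 48 hours before the viability readout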); conditions: SU-DIPG-IV viability, CellTiter-Glo ATP luminescence
# [5] = growth inhibition of DIPG glioma cells, dose response, cell-based, SU-DIPG-XIII, MIPE5.0, CellTiter-Glo, qHTS (AID 1347064; cut-off not given, nearly all actives have AC50 up to about 23 µM;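 note: cells exposed to compound for 48 hours before the viability read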); conditions: SU-DIPG-XIII viability, CellTiter-Glo ATP luminescence
# [6] = viability loss in pontine glioma line – cell-based, SU-DIPG-XXV, MIPE5.0, CellTiter-Glo, qHTS, dose response (AID 1347065; cut-off not given, nearly all actives have AC50 up to about 26 µM;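 note: cells exposed to compound for 48 hours before ATP readout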); conditions: CellTiter-Glo ATP luminescence
# [7] = SU-DIPG-VI glioma cell viability, MIPE4.0 library, CellTiter-Glo luminescence, qHTS (AID 1347066; cut-off not given, nearly all actives have AC50 up to about 30 µM;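 note: cells exposed to compound for 48 hours before readout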); conditions: CellTiter-Glo ATP luminescence
# [8] = JHH-DIPG-1 glioma cell viability, MIPE5.0 library, CellTiter-Glo luminescence, qHTS (AID 1347067; cut-off not given, nearly all actives have AC50 up to about 26 µM;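 note: cells exposed to compound for 48 hours before readout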); conditions: JHH-DIPG-1 glioma viability, CellTiter-Glo ATP luminescence
# [9] = SU-DIPG-XXV glioma cell viability, MIPE5.0 library, qHTS (AID 1347068; cut-off not given, nearly all actives have IC50 up to about 30 µM;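 note: cells exposed to compound for 48 hours before viability readout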)
# [10] = sensitizers of A549 cells to miR-34 induction, primary screen, imaging, A549 dox-inducible miR-34, nuclei and caspase counts (AID 1347080;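 active = compounds whose cell count with miR-34 switched on is under 0.7 times the count with it off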); conditions: A549 miR-34 inducible, Hoechst nuclei count, 48 h
# [11] = modifiers of HSF1 nuclear foci, imaging, Selleck Cancer Library (AID 1347162; in the data active = plate-normalised HSF1 focus index below about 0.46); conditions: human cells, at 10 µM; SSMD: measured here: HSF1 foci SSMD mean; cell count: measured here: cell number; plate-normalised HSF1 focus index: stronger effect = lower value
# [12] = survival rescue of mitochondrial mutant cells in low glucose, primary screen, MELAS cybrids, Rieske KO mouse fibroblasts, CellTiter-Glo (AID 1508586;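 active = mean z-score across replicates of 1.96 or higher in either the MELAS or the Rieske mutant cell line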;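 note: z relative to plate mean and SD of compound and empty wells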)
# [13] = ovarian cancer cell viability with rucaparib, profiling panel, oncology-focused library, rucaparib conditional (AID 1508598); conditions: patient-derived ovarian cancer cells, CellTiter-Glo viability, 144 h, stronger effect = lower value
# [14] = LFS_MB_P medulloblastoma growth inhibition, cell-based, chromothripsis tumors, cisplatin or BGB combos (AID 1671449; in the data active = inhibition above about 80%;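 note: cells exposed for 96 hours; 0% = vehicle DMSO and 100% = killing by high DMSO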); conditions: LFS_MB_P medulloblastoma cells
# [15] = HDN33 neuroblastoma growth inhibition, cell-based, chromothripsis tumors, cisplatin or BGB combos (AID 1671450; in the data active = inhibition above about 80%;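 note: cells exposed to compound for four days; 0% = vehicle DMSO and 100% = cell killing by high DMSO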); conditions: HDN33 neuroblastoma cells, stronger effect = higher value
# [16] = ICB984 medulloblastoma cell growth inhibition, synergistic combos for chromothripsis tumors, cisplatin or BGB combos (AID 1671451; call rule not given here;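 note: cells exposed for 96 hours before readout; 0% = vehicle DMSO and 100% = killing by high DMSO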); conditions: ICB984 medulloblastoma cells, drug combinations, stronger effect = higher value
# [17] = HTB85 osteosarcoma cell growth inhibition, synergistic combos for chromothripsis tumors, BGB or cisplatin IC20 combos (AID 1671453; in the data active = inhibition above about 80%;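 note: cells exposed for 96 hours before readout; 0% = vehicle DMSO and 100% = high DMSO killing control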); conditions: HTB85 osteosarcoma cells, drug combinations, stronger effect = higher value
# [18] = MDA-MB-436 breast carcinoma cell growth inhibition, synergistic combos for chromothripsis tumors, BGB or cisplatin combos (AID 1671458; call rule not given here;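 note: cells exposed for 96 hours; 0% = vehicle DMSO and 100% = killing by high DMSO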); conditions: MDA-MB-436 breast carcinoma growth inhibition, drug combinations, stronger effect = higher value
# [19] = growth inhibition of BT084 medulloblastoma cells, cell-based, ICGC_MB145, cisplatin and BGB IC40 combos (AID 1671461; in the data active = inhibition above about 80%;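 note: cells exposed to drugs for 96 hours; 0% = vehicle DMSO and 100% = high DMSO full killing control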); conditions: drug combinations, stronger effect = higher value
# [20] = growth inhibition of RCMB18 medulloblastoma cells, cell-based, cisplatin and BGB IC40 combos (AID 1671462; in the data active = inhibition above about 80%;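 note: cells exposed to compound for four days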); conditions: stronger effect = higher value
# [21] = stronger effect = lower value, cell number ratio, induced over uninduced
# [22] = measured here: relative caspase fold change +Dox/-Dox
# [23] = measured here: total cells with miR-34 induction, stronger effect = lower value
# [24] = measured here: total cells without miR-34 induction
# [25] = MELAS cybrid survival, CellTiter-Glo 48 h, stronger effect = higher value
# [26] = Rieske KO mouse fibroblast survival, CellTiter-Glo 72 h
smiles,measurement,setting,value
CC(=O)Nc1nc(C)c(-c2ccc(Cl)c(S(=O)(=O)NCCO)c2)s1,AC50,[1],10.5 µM (active)
same,AC50,[2],7.43 µM (active)
same,AC50,[3],13.2 µM (active)
same,AC50,[4],2.09 µM (active)
same,AC50,[5],14.8 µM (active)
same,AC50,[6],6.61 µM (active)
same,AC50,[7],2.64 µM (active)
same,AC50,[8],16.6 µM (active)
same,IC50,[9],16.6 µM (active)
same,fold change,[10]; [21],1.06 (inactive)
same,fold change,[10]; [22],0.869
same,cell count,[10]; [23],3490
same,cell count,[10]; [24],3300
same,SSMD,[11],2.06
same,cell count,[11],7480
same,plate-normalised HSF1 focus index,[11],1.13 (inactive)
same,z-score,[12]; [25],-0.084 (inactive)
same,z-score,[12]; [26],1.03
same,viability,"[13]; at 0.000305 µM, OCI-C5x cells, with rucaparib 10 µM, 100% = cells with rucaparib alone",113% (inactive)
same,viability,"[13]; at 0.000305 µM, OCI-C5x cells, without rucaparib",119% (inactive)
same,viability,"[13]; at 0.000305 µM, OCI-P5x cells, with rucaparib 20 µM, 100% = cells with rucaparib alone",110% (inactive)
same,viability,"[13]; at 0.000305 µM, OCI-P5x cells, without rucaparib",117% (inactive)
same,viability,"[13]; at 0.00122 µM, OCI-C5x cells, with rucaparib 10 µM, 100% = cells with rucaparib alone",102% (inactive)
same,viability,"[13]; at 0.00122 µM, OCI-C5x cells, without rucaparib",126% (inactive)
same,viability,"[13]; at 0.00122 µM, OCI-P5x cells, with rucaparib 20 µM, 100% = cells with rucaparib alone",85.2% (active)
same,viability,"[13]; at 0.00122 µM, OCI-P5x cells, without rucaparib",107% (inactive)
same,viability,"[13]; at 0.00488 µM, OCI-C5x cells, with rucaparib 10 µM, 100% = cells with rucaparib alone",109% (inactive)
same,viability,"[13]; at 0.00488 µM, OCI-C5x cells, without rucaparib",123% (inactive)
same,viability,"[13]; at 0.00488 µM, OCI-P5x cells, with rucaparib 20 µM, 100% = cells with rucaparib alone",92.4% (active)
same,viability,"[13]; at 0.00488 µM, OCI-P5x cells, without rucaparib",112% (inactive)
same,viability,"[13]; at 0.0195 µM, OCI-C5x cells, with rucaparib 10 µM, 100% = cells with rucaparib alone",103% (inactive)
same,viability,"[13]; at 0.0195 µM, OCI-C5x cells, without rucaparib",120% (inactive)
same,viability,"[13]; at 0.0195 µM, OCI-P5x cells, with rucaparib 20 µM, 100% = cells with rucaparib alone",99.1% (active)
same,viability,"[13]; at 0.0195 µM, OCI-P5x cells, without rucaparib",115% (inactive)
same,viability,"[13]; at 0.0781 µM, OCI-C5x cells, with rucaparib 10 µM, 100% = cells with rucaparib alone",90.4% (active)
same,viability,"[13]; at 0.0781 µM, OCI-C5x cells, without rucaparib",125% (inactive)
same,viability,"[13]; at 0.0781 µM, OCI-P5x cells, with rucaparib 20 µM, 100% = cells with rucaparib alone",89.5% (active)
same,viability,"[13]; at 0.0781 µM, OCI-P5x cells, without rucaparib",107% (inactive)
same,viability,"[13]; at 0.313 µM, OCI-C5x cells, with rucaparib 10 µM, 100% = cells with rucaparib alone",93.3% (active)
same,viability,"[13]; at 0.313 µM, OCI-C5x cells, without rucaparib",116% (inactive)
same,viability,"[13]; at 0.313 µM, OCI-P5x cells, with rucaparib 20 µM, 100% = cells with rucaparib alone",88.3% (active)
same,viability,"[13]; at 0.313 µM, OCI-P5x cells, without rucaparib",108% (inactive)
same,viability,"[13]; at 1.25 µM, OCI-C5x cells, with rucaparib 10 µM, 100% = cells with rucaparib alone",95.9% (active)
same,viability,"[13]; at 1.25 µM, OCI-C5x cells, without rucaparib",122% (inactive)
same,viability,"[13]; at 1.25 µM, OCI-P5x cells, with rucaparib 20 µM, 100% = cells with rucaparib alone",92.7% (active)
same,viability,"[13]; at 1.25 µM, OCI-P5x cells, without rucaparib",110% (inactive)
same,viability,"[13]; at 5 µM, OCI-C5x cells, with rucaparib 10 µM, 100% = cells with rucaparib alone",94.4% (active)
same,viability,"[13]; at 5 µM, OCI-C5x cells, without rucaparib",132% (inactive)
same,viability,"[13]; at 5 µM, OCI-P5x cells, with rucaparib 20 µM, 100% = cells with rucaparib alone",39.1% (active)
same,viability,"[13]; at 5 µM, OCI-P5x cells, without rucaparib",60.5% (active)
same,inhibition,"[14]; at 0.5 µM, stronger effect = higher value",-45.2% (inactive)
same,inhibition,"[14]; measured here: combination with BGB IC20, at 0.005 µM",-29.7%
same,inhibition,"[14]; measured here: combination with BGB IC40, at 0.005 µM",-42%
same,inhibition,"[14]; measured here: combination with BGB IC40, at 0.05 µM",-7.74%
same,inhibition,"[14]; measured here: combination with cisplatin, at 0.5 µM, stronger effect = higher value",-52.3%
same,inhibition,"[14]; measured here: combination with cisplatin, at 5 µM, stronger effect = higher value",23.5%
same,inhibition,"[15]; BGB combo, at 5 µM",18.5%
same,inhibition,[15]; at 0.5 µM,22.6% (inactive)
same,inhibition,"[15]; cisplatin combo, at 5 µM",37%
same,inhibition,"[15]; measured here: with BGB IC20 combination, at 0.5 µM",13.7%
same,inhibition,"[15]; measured here: with cisplatin IC20 combination, at 0.5 µM",24.2%
same,inhibition,"[15]; single agent, at 5 µM",45%
same,inhibition,"[16]; BGB IC20 combo, at 0.005 µM",-5.45%
same,inhibition,"[16]; BGB IC40 combo, at 0.005 µM",3.46%
same,inhibition,"[16]; BGB IC40 combo, at 0.05 µM",30.7%
same,inhibition,[16]; at 0.5 µM,-2.76% (inactive)
same,inhibition,"[16]; cisplatin combo, at 0.05 µM",27.3%
same,inhibition,"[16]; cisplatin combo, at 0.5 µM",-19.5%
same,inhibition,"[16]; cisplatin combo, at 5 µM",2.87%
same,inhibition,"[16]; measured here: 5 uM single agent, at 5 µM",5.64%
same,inhibition,[17]; at 0.5 µM,10.5% (inactive)
same,inhibition,"[17]; measured here: with BGB IC20, at 0.5 µM",11.8%
same,inhibition,"[17]; measured here: with BGB IC20, at 5 µM",42.2%
same,inhibition,"[17]; measured here: with cisplatin IC20, at 0.5 µM",8.49%
same,inhibition,"[17]; measured here: with cisplatin IC20, at 5 µM",30.2%
same,inhibition,"[17]; single agent, at 5 µM",46.6%
same,inhibition,[18]; at 0.5 µM,1.41% (inactive)
same,inhibition,"[18]; measured here: BGB combination, at 0.5 µM",-2.21%
same,inhibition,"[18]; measured here: BGB combination, at 5 µM",-3.92%
same,inhibition,"[18]; measured here: cisplatin combination, at 0.5 µM",-6.73%
same,inhibition,"[18]; measured here: cisplatin combination, at 5 µM",-16.3%
same,inhibition,[19]; at 0.5 µM,10.3% (inactive)
same,inhibition,"[19]; cisplatin combination, at 0.5 µM",14.9%
same,inhibition,"[19]; cisplatin combination, at 5 µM",-88.1%
same,inhibition,"[19]; measured here: BGB IC40 combination 0.05 uM, at 0.05 µM",3%
same,inhibition,"[19]; single agent, at 5 µM",29.8%
same,inhibition,[20]; at 0.5 µM,9.76% (inactive)
same,inhibition,"[20]; cisplatin combo, at 5 µM",16.5%
same,inhibition,"[20]; measured here: BGB IC40 combination, at 0.05 µM",-25%
same,inhibition,"[20]; measured here: combination with cisplatin, at 0.5 µM",0.78%
same,inhibition,"[20]; single agent, at 5 µM",15.1%
COc1cc2c(Oc3ccc(NC(=O)C4(C(=O)Nc5ccc(F)cc5)CC4)cc3F)ccnc2cc1OCCCN1CCOCC1,AC50,[1],2.63 µM (active)
same,AC50,[2],8.33 µM (active)
same,AC50,[3],18.7 µM (active)
same,AC50,[4],6.62 µM (active)
same,AC50,[5],3.72 µM (active)
same,AC50,[6],1.32 µM (active)
same,AC50,[7],11.8 µM (active)
same,AC50,[8],5.9 µM (active)
same,IC50,[9],3.72 µM (active)
same,fold change,[10]; [21],1.06 (inactive)
same,fold change,[10]; [22],0.77
same,cell count,[10]; [23],1060
same,cell count,[10]; [24],992
same,z-score,[12]; [25],2.58 (active)
same,z-score,[12]; [26],0.0525
